Legend:
Experiment in all cases: PBM binding z-score (relative to random genomic background probes); higher = stronger binding; sequences stand for … in GC…GCGATTGACAGCGTAGAATGAAGG
[1] = test system: RARb homodimer (NR concentration 270 nM)
Method in brief: (§1)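 Probes were double-stranded and carried 34-nt variable regions with direct-repeat seeds, single-nucleotide variants, half-site ablations and random human genomic background sequences, printed on custom Agilent 4×180K protein-binding microarrays. Arrays were incubated 1 h with ligand-free nuclear receptor dimers in PBS pH 7.4, 2% milk, 0.02% Triton X-100, 1 mM DTT, 0.2 mg/mL BSA and 0.4 mg/ml salmon testes DNA. Antibodies against each partner (one per run) detected binding, and scanned fluorescence was regression-normalized. Binding z-scores use the random background probes as reference.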

[2] = test system: RARg:RXRa (NR concentration 270 nM, RXRa partner concentration 90 nM)
Method in brief: as §1

[3] = test system: RARg homodimer (NR concentration 270 nM)
Method in brief: as §1

[4] = test system: RXRa DBDmut IVT, anti-RXR (DBD mutation: RXRa K156A/R161A, NR concentration 90 nM)
Method in brief: as §1

[5] = test system: RXRa homodimer (NR concentration 180 nM)
Method in brief: as §1

[6] = test system: THRa:RXRa (NR concentration 90 nM, RXRa partner concentration 90 nM)
Method in brief: as §1

[7] = test system: THRa homodimer (NR concentration 90 nM)
Method in brief: as §1

[8] = test system: VDR homodimer (NR concentration 270 nM)
Method in brief: as §1

Sequence	PBM binding z-score [1]	PBM binding z-score [2]	PBM binding z-score [3]	PBM binding z-score [4]	PBM binding z-score [5]	PBM binding z-score [6]	PBM binding z-score [7]	PBM binding z-score [8]
ACAGAAAGGTGATGAAGGTAACTCAGGCTATCAT	0.99	1.18	1.35	0.11	1	1.44	0.0697	-0.00913
AGAATGAGGTTCAGATCAGGGAAACAGAATACAT	0.405	0.907	0.758	1.63	1.02	2.61	-0.043	1.03
TAGCCTAGGTCATGGGCTAGTATACCACGCGAAC	2.79	4.26	4.32	-0.132	3.45	3.07	0.81	0.156
TCTAGTAGGTTAGGGGCATTCAGAATGGCGTCGA	1.31	0.656	0.586	1.42	0.98	1.03	0.797	1.39
AATACAGGGTCACCGTAGGCCAGAGTACGCACAG	3.94	6.08	5.9	2.62	7.11	4.55	1.77	2.81
CAAACTTGGTCAAAGGTCAAAGTCGAGCCAACCA	4.86	7.37	6.36	1.58	8.93	3.89	0.672	2.28
CGTCCAAGGTCAGGGTCAGTGAAAGAGACTCGAA	4.57	5.67	6.48	2.75	5.14	3.9	2.66	2.19
CATACAGGTTCAGCTAGGCCAGAGTAGGGACGGC	0.871	1.01	1.03	2.89	1.41	1.05	0.0311	2.65
ATCTCTAGGTAAGACTCAGTTAAGTGAAGAACGC	0.172	0.0663	0.313	0.443	0.197	0.607	0.783	0.377
GATACAGGGTCAGGGCCAGAGTACGCGTATTGAT	3.15	4.29	4.19	0.901	4.15	2.89	0.838	1.2
AATACCGGGTCACTAGGCCAGAGTAGGTACGAAT	2.74	4.17	3.95	1.2	4.15	3.08	0.928	1.22
GGAACGAGGGCAAAGTTGATAGCGTCTGTCGACG	1.32	2.22	1.75	2.69	2.17	1.38	-0.194	1.43
GCTGGTTGGTCAGTAAAAGGTCACACACCGGTCG	5.18	5.81	5.42	0.18	5.73	3.5	2.21	2.29
CCAGCTAGGTCAATGGTCAGCTAAAGCAGCTCGC	2.83	3.55	4.15	1.51	2.04	2.1	0.209	0.021
TATATTAGTTGATTAGGGCAACCGAAACAGCGGA	0.779	0.789	1.19	0.252	0.43	0.944	0.495	0.982
CTCGAAATGTCGTGCTCAGGTGAGTATACCAAAC	0.0938	0.145	0.0439	0.155	-0.16	1.53	0.939	0.16
TCATATAGGTCATACAGGTGAAAGTCGGCATCTA	3.8	5.21	5.03	2.68	5.27	3.42	0.973	1.81
CGTCCAAGGTCGGAGAGGTCAGTGAATGCCGAGT	4.01	4.23	4.66	2.06	3.74	3.34	1.31	3.93
TCGAGTAGGTTAGTCGGGGCGTTCAGCCAACATA	-0.146	-0.702	-0.632	0.213	-0.538	0.808	-0.254	-0.484
GCAACTGGGGCATCAGCAGGTTACCATAACTTAA	0.793	0.74	0.473	0.26	0.318	1.04	0.19	-0.0433
CGTCCAAGGTCAGCAGGTCAATGAAAGCGACGTG	5.24	6.59	6.73	2.62	5.64	4.03	2.46	2.23
TTACCAAGGTGTGCTGAGGTCGTTGATCCAACTC	1.18	0.184	-0.154	0.555	0.725	3.24	1.77	2.39
TCATGTAGATCAAAGGTTAAGAAAGCCGAAGCCT	1.55	1.96	0.89	1.08	3.55	1.37	-0.229	-0.0577
AGCCAAAGTTCATCTAGGTAACGTAAGATATGCT	4.1	5.56	5.88	4.5	4.72	3.15	0.256	5.28
TAGCATAGGTCAGATCGGGCCAGTATACGCTATA	2.53	3.8	3.77	-0.503	2.97	4.24	-1.1	-0.438
ATATGTAGGTTACATCCGGGTCATGCAGGCTATG	2.93	3.76	2.25	0.707	3.4	4	2.29	1.76
CCTGCTAGGTCAATGGTCCGCTAAAGCAGCTCGC	2.71	3.34	3.91	1.71	1.57	2.19	0.549	-0.203
TCGAGTAGGTTAGTCGGGGCAATCAGCCAACATA	0.889	0.0718	0.25	0.255	0.0944	2.38	-0.198	-0.417

From the supplement of paper PMC6555819
